Laboratory results published in article PMC7819943, “Rice protein-binding microarrays: a tool to detect cis-acting elements near promoter regions in rice”.
The full ranking holds about 68,000 sequences; the median of “fluorescence intensity (a.u.)” is about 9,100, and the highest 2% start at about 16,000. Shown is part of a subset that was picked to be rich in the highest values.

Each sequence was assayed against OsWRKY34 (Oryza sativa, UniProt Q0JBA9 1-250) (assay: protein-binding microarray (RPBM); PBS, 2% BSA, 51.3 ng/ul salmon testes DNA, 50 uM zinc acetate, 200 nM TF, 25 C, 1 h; high values mean tight binding). Settings: protein: recombinant; tags: N-terminal polyhistidine and DsRed monomer fusion (pET32a); label: CyDye5-dUTP incorporated in the synthesized complementary strand; 3' TTTTT single-stranded linker to array surface; dsDNA, one strand shown.
Summary of the method: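 Per-feature fluorescence intensity (arbitrary units), read on an Axon 4000B scanner, is the binding signal. Transcription factors carrying an N-terminal polyhistidine tag and DsRed fusion were expressed in E. coli BL21-CodonPlus and purified on Ni–NTA. A custom Agilent array, made double-stranded by primer extension with Cy5-dUTP and blocked with 2% BSA, was incubated with 200 nM protein in PBS, 2% BSA, salmon testes DNA and 50 µM zinc acetate at 25 °C for 1 h and then washed.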

OsWRKY34, sequence (Q0JBA9 entry or part of it): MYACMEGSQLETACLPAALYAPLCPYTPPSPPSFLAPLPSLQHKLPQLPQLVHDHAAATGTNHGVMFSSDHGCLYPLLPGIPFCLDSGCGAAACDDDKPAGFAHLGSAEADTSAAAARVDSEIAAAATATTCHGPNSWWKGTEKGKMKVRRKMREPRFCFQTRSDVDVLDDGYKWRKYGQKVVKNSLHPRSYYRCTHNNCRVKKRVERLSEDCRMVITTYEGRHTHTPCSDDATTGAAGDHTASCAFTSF

First: GAGGGATGTCTTATATCTAGTTTTGTGGTTGGAGGATGATCGGAGTCACCTAGTGCAG
Second: TCTGTGTTGGCGAGAGTTGGTGTCTGGAATTGGGCTTGGTCGGAGTCACCTAGTGCAG
The binding signal of the first is lower: 8770 fluorescence intensity (a.u.) for the first, 9200 fluorescence intensity (a.u.) for the second.

Going from “GTTCTATTGTACTGGTCAGTTCAGTGGACTCGGTTCTGTTCGGAGTCACCTAGTGCAG” to “CTACACTGTCTTGCTCGCTCATTGTCTCTCTCTGCATTTGCGGAGTCACCTAGTGCAG”, the binding signal falls from 9260 fluorescence intensity (a.u.) to 8580 fluorescence intensity (a.u.).

Compared with “TATGTTCGGTATCGTATTAAATCTACTCCTATTTGTACCTCGGAGTCACCTAGTGCAG”, “TTTTGTTCGCTACTATAGGCCCACACGTCTGTGCCCATGGCGGAGTCACCTAGTGCAG” is higher in binding signal: 8570 fluorescence intensity (a.u.) for the first, 8660 fluorescence intensity (a.u.) for the second.

First: CTCCTCTTCTTCTCTTCTCCTTCGTTGGGCGTGGGCGTCGCGGAGTCACCTAGTGCAG
Second: CCGACGCCTACTACTTCGCCCACTAGCCACGCGTGCTGCCCGGAGTCACCTAGTGCAG
The binding signal of the first is higher: 12400 fluorescence intensity (a.u.) for the first, 9050 fluorescence intensity (a.u.) for the second.

Going from “TACTGTATAGTTGTTACAACTTCCTTTTTAATTATTCAATCGGAGTCACCTAGTGCAG” to “AGACGAATGGTCAAACACGTATTAAAAAGTCAACGGTGTCCGGAGTCACCTAGTGCAG”, the binding signal rises from 8060 fluorescence intensity (a.u.) to 19700 fluorescence intensity (a.u.).

Going from “GAATGGTCAAACACGTACTAAAAAAGTCAACGGTGTCAAACGGAGTCACCTAGTGCAG” to “AATGGTCAAACACGTATTTAAAAAGTCAACGGTGTCAAACCGGAGTCACCTAGTGCAG”, the binding signal falls from 17500 fluorescence intensity (a.u.) to 14100 fluorescence intensity (a.u.).

Compared with “AAGACGAATGATCAAACACGTACTAAAAAAGTCAACGGTGCGGAGTCACCTAGTGCAG”, “GGTCAAATACGTACTAAAAAGTCAACGGTGTCAAACATTTCGGAGTCACCTAGTGCAG” is higher in binding signal: 11600 fluorescence intensity (a.u.) for the first, 12900 fluorescence intensity (a.u.) for the second.

First: GACGAATGGTCAAACACGTACTAAAAAGTCAACGGTGTCACGGAGTCACCTAGTGCAG
Second: CTAATGGTTCTGATCGCCGTGCCTAACCCTAGCCCCATATCGGAGTCACCTAGTGCAG
The binding signal of the first is higher: 12200 fluorescence intensity (a.u.) for the first, 8400 fluorescence intensity (a.u.) for the second.

Going from “TCTTTTGCTTCTGTTCTGCACCGGTCTCTCTGATGGATGTCGGAGTCACCTAGTGCAG” to “AATAGATGACATTGTTGACTTATTCTTACATGTTTGCCCACGGAGTCACCTAGTGCAG”, the binding signal falls from 9680 fluorescence intensity (a.u.) to 9350 fluorescence intensity (a.u.).

Compared with “AATTGCTGTTGACCTGTTGTTGTGCTCCAACATCCAAACACGGAGTCACCTAGTGCAG”, “TGACAATGGTGTTGCATCTCCAAAGCTGCAGAAACAAACACGGAGTCACCTAGTGCAG” is higher in binding signal: 8290 fluorescence intensity (a.u.) for the first, 48300 fluorescence intensity (a.u.) for the second.

First: TCCACCTCCTAGCGAAATGCATGGTTGGCCAAACAACACACGGAGTCACCTAGTGCAG
Second: TACGAGGAGGGCCCATGCGTCGGTGGGTAGGGTGAAAAGACGGAGTCACCTAGTGCAG
The binding signal of the first is lower: 8300 fluorescence intensity (a.u.) for the first, 8690 fluorescence intensity (a.u.) for the second.

Going from “AGGAGGGCGGGGTCGTCGTCGTCCGGGGTGGTGGTGGCCGCGGAGTCACCTAGTGCAG” to “GAAAGTGGGAGAGAGAATAGGTTGGGGTGGTTGGTTTGGGCGGAGTCACCTAGTGCAG”, the binding signal falls from 17000 fluorescence intensity (a.u.) to 14700 fluorescence intensity (a.u.).

First: GACCTTTGGGTAGGGGTGGGGATGGGGCGAAATTACTAAACGGAGTCACCTAGTGCAG
Second: GGAGGGTGGAGGGCGGAGGACGGAGGTGGTGGCGCCGCGCCGGAGTCACCTAGTGCAG
The binding signal of the first is higher: 30300 fluorescence intensity (a.u.) for the first, 9550 fluorescence intensity (a.u.) for the second.

Going from “GCTGGCGCCGGAGAGAGAGAGTGGGTTGGTTGTAATAAATCGGAGTCACCTAGTGCAG” to “GAGGTGGTGGAGGAGGAGGCCAGGGGTTCGTTGGCGGCGGCGGAGTCACCTAGTGCAG”, the binding signal falls from 9290 fluorescence intensity (a.u.) to 8840 fluorescence intensity (a.u.).

Going from “GGAGGAGGTGGCGGCGGAGGGGTTGGTGGTGGAGGTGGTCCGGAGTCACCTAGTGCAG” to “GCGGGGTTGGAGGAGGAGGAGGTGGTGGTGGTGGTGGTGGCGGAGTCACCTAGTGCAG”, the binding signal falls from 20800 fluorescence intensity (a.u.) to 15300 fluorescence intensity (a.u.).

Going from “AATAAAGTTGGGTGGTTGGGGCGCGCGATAGGAGTAAATCCGGAGTCACCTAGTGCAG” to “TGGGGATGGGGAATTGACCTGGGTAGGGGTGGTAATTGGGCGGAGTCACCTAGTGCAG”, the binding signal falls from 17400 fluorescence intensity (a.u.) to 16000 fluorescence intensity (a.u.).

Going from “TGGTGGTGAGGAGGAGGAGGAGGAGGGCGGGGTCGTCGTCCGGAGTCACCTAGTGCAG” to “ACTAACGAAATTACTACTTCGTAGGGGTAGGGGTGGCGTGCGGAGTCACCTAGTGCAG”, the binding signal falls from 16200 fluorescence intensity (a.u.) to 9370 fluorescence intensity (a.u.).

Going from “GGTTTCGTTCGCGAGGAGGAGAGATCTGGTTGGGGAGATGCGGAGTCACCTAGTGCAG” to “AGGAGGCGCTACCTTCTATTCCTCACCGGCTCACCGCTATCGGAGTCACCTAGTGCAG”, the binding signal rises from 9660 fluorescence intensity (a.u.) to 9700 fluorescence intensity (a.u.).

Going from “TGATTTTTTTTTTGTTTCACAGTGCACAGACCAATGTTTCCGGAGTCACCTAGTGCAG” to “CGCCGCCACCGCGACTCCTCGCATTCGTCCCCACCACATCCGGAGTCACCTAGTGCAG”, the binding signal rises from 8320 fluorescence intensity (a.u.) to 9990 fluorescence intensity (a.u.).

Going from “CTTTTTTTTAATGTATTGATGCTTCTTTTCTAGTTTGTACCGGAGTCACCTAGTGCAG” to “AGTAGCAGCAGCAGCAGCAGGCAGGAGGGAGTGGGTTTGTCGGAGTCACCTAGTGCAG”, the binding signal rises from 9060 fluorescence intensity (a.u.) to 9600 fluorescence intensity (a.u.).

Compared with “GACAGCGTGAATTCGAGGGATTTCTTGGCTGGTTTGGTTGCGGAGTCACCTAGTGCAG”, “TTCTCCGCGCTGCAGTCCTCGCCACAACTCGTCGGCCGAACGGAGTCACCTAGTGCAG” is higher in binding signal: 10100 fluorescence intensity (a.u.) for the first, 11600 fluorescence intensity (a.u.) for the second.

First: GGTCATTCATGTATTTTTCTTGCGTTTTGCAATCCTCTGTCGGAGTCACCTAGTGCAG
Second: CCGCCGCCGCCGCCGCCGACCTTGTCACTCCGGCCGCTGCCGGAGTCACCTAGTGCAG
The binding signal of the first is higher: 11200 fluorescence intensity (a.u.) for the first, 9390 fluorescence intensity (a.u.) for the second.

Going from “GACCGACTACTCCTACAAACATTACTCAAGTCATTGCAAACGGAGTCACCTAGTGCAG” to “ATTTTGCATGGGGCATGTGTGAAGTGTCCTACTAAATTTTCGGAGTCACCTAGTGCAG”, the binding signal rises from 8200 fluorescence intensity (a.u.) to 9350 fluorescence intensity (a.u.).

Going from “CGGTAGGGCGAGCACGGGTGGGGTTGGTGGTGATTTTTTTCGGAGTCACCTAGTGCAG” to “AGGGAGGCGTAGGTTGTGGTCGTTGTTGCGGTTTGGAGTTCGGAGTCACCTAGTGCAG”, the binding signal falls from 20800 fluorescence intensity (a.u.) to 8250 fluorescence intensity (a.u.).

First: GGTAGGGCTGCCGCCGGTGGGTAGGGGTGGTGGATTTTTTCGGAGTCACCTAGTGCAG
Second: AATTCCGGTGGTTCACCGCCGGTGAGGGTTGGAGGAGGGGCGGAGTCACCTAGTGCAG
The binding signal of the first is higher: 14400 fluorescence intensity (a.u.) for the first, 8160 fluorescence intensity (a.u.) for the second.

Going from “GGTTGTAGGTGGAGGAGGAGGAGGGGCGGTTCCGGAGTTTCGGAGTCACCTAGTGCAG” to “CCCGGCCGCTCTCTCCGGGTGGGGTGGTGGGTGGCAAGGGCGGAGTCACCTAGTGCAG”, the binding signal falls from 22600 fluorescence intensity (a.u.) to 21100 fluorescence intensity (a.u.).

Going from “TCCGCTCGTTCCTCTCCCGACGAGGGTGGGTGGGGTGGGGCGGAGTCACCTAGTGCAG” to “GGAGGGGCGGGGTGGCGCGGCGAGGCCGGCGACAAGGCCGCGGAGTCACCTAGTGCAG”, the binding signal falls from 22700 fluorescence intensity (a.u.) to 9130 fluorescence intensity (a.u.).

First: GACTCGGCGGCCTCTGCTCCTCCGCTCGTTCCTCTCCCGACGGAGTCACCTAGTGCAG
Second: GCGCGCCGCGCTCACGGGTGGGTCAAGGCAAGGGGAAGGGCGGAGTCACCTAGTGCAG
The binding signal of the first is higher: 11100 fluorescence intensity (a.u.) for the first, 9400 fluorescence intensity (a.u.) for the second.

First: GGTTCGTTCGTTCCTCCCGCGGCGACGGGGTGGGGCACACCGGAGTCACCTAGTGCAG
Second: GTGTGGTGCGAGCAGTGATATTTTCTGTGTTGGGTCTGGGCGGAGTCACCTAGTGCAG
The binding signal of the first is higher: 8930 fluorescence intensity (a.u.) for the first, 8120 fluorescence intensity (a.u.) for the second.
